Data on 23 molecules can be found in PubChem BioAssay (NCATS).

Values joined by “and” are separate entries in the source; they are usually repeats but may differ in a detail not shown here. Equal entries are not always repeated. Records with an inconclusive call do not appear. Active and inactive are the calls of the source. Unless noted, calls come from the whole dose curve; as a rule, active = well fitted curve in the direction sought with a large enough effect; inconclusive = small, poorly fitted or top-dose-only effect, or another doubt; inactive = no such curve, though single readings can be large; an effect the other way counts as inactive or inconclusive.

Experiment [1] in a line: Primary qHTS for inhibitors of La Crosse Virus (LACV) - induced cell death in SH-SY5Y cells (AID 1508616).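 Note: top concentration of the series differs between compounds; higher means more rescue of cells from virus-induced death.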 In short, it runs like this:
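SH-SY5Y cells (6000/well) plated 24 h, then given compounds by pin transfer and LACV at 0.01 MOI for 6 days at 37C. Viability measured by ATPLite luminescence, normalized to infected DMSO and uninfected DMSO.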
(In general: In qHTS, concentration-response curves come from the screen itself.)

In experiment [2] the target is Calcium and integrin-binding protein 1 (Homo sapiens) (UniProt Q99828). As to the kind of experiment: Primary qHTS for Identification of Calcium Integrin Binding Protein 1 (CIB1) Competitor (AID 1508620).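 Note: GST tagged CIB1 binding a fluorescein labelled alphaIIb integrin peptide tracer; top concentration of the series differs between compounds.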 In short, it runs like this:
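Fluorescence polarization competition: CIB1-GST (1 uM final) preincubated with compound 15 min at room temperature, then FITC-labeled alphaIIb peptide (100 nM final) added for another 15 min. Polarization read at Ex 480/Em 540.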

Experiment [3] can be described thus: Primary qHTS for small molecule stabilizers of the endoplasmic reticulum resident proteome: Secreted ER Calcium Modulated Protein (SERCaMP) assay (AID 1508630). In short, it runs like this:
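GLuc-SERCaMP-expressing SH-SY5Y cells, pretreated 16 h with compound, are challenged with thapsigargin to empty ER calcium stores; after 4 h, coelenterazine is added directly to the medium and luminescence is imaged.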

In experiment [4] the target is Cytochrome P450 2D6 (Homo sapiens) (UniProt P10635). In words: Cytochrome P450 family 2 subfamily D member 6 (CYP2D6) small molecule antagonists: luciferase biochemical (cell-free) qHTS assay (AID 1645840; active = well fitted curve in the direction sought with a large enough effect in the repeat runs; an effect the other way counts as inactive or inconclusive; note: nearly all actives have a fitted effect of over 55% in size; note: potency is the fitted concentration of half-maximal effect). In short, it runs like this: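 P450-Glo luminescent screen: recombinant CYP2D6 enzyme–proluciferin substrate mix preincubated with compound 10 min at room temperature, then NADPH regeneration added for 1 h at room temperature. Detection reagent added for 20 min; luciferin light read as relative luminescence units.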
Sequence of Cytochrome P450 2D6 (Homo sapiens) (P10635 whole entry, looked up): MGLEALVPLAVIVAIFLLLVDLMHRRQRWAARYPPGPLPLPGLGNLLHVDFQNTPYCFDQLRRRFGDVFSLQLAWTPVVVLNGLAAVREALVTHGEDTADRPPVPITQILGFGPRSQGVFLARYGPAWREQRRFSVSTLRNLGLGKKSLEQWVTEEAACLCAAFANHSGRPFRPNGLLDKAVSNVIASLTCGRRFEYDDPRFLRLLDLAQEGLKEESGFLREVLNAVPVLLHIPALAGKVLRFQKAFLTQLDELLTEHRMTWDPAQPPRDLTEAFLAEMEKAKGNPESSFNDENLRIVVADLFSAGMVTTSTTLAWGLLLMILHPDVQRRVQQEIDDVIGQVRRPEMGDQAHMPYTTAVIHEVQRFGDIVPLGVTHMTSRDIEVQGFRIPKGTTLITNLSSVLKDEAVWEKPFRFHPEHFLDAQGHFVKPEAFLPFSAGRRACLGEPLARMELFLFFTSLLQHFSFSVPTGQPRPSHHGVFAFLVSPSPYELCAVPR

Experiment [5] deals with Cytochrome P450 2C9 (Homo sapiens) (UniProt P11712). In words: Cytochrome P450 family 2 subfamily C member 9 (CYP2C9) small molecule antagonists: luciferase biochemical (cell-free) qHTS assay (AID 1645842; active = well fitted curve in the direction sought with a large enough effect in the repeat runs; an effect the other way counts as inactive or inconclusive; note: nearly all actives have a fitted effect of over 55% in size; note: potency is the fitted concentration of half-maximal effect). In short, it runs like this:
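Luminescence, after 20 min with luciferin detection reagent, reflected CYP2C9 turnover during a 1 h NADPH-driven reaction at 37C. Enzyme-substrate mix contained 0.4% bovine serum albumin and was preincubated with compound 10 min at room temperature.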

The nature of experiment [6]: Primary qHTS for inhibitors of nuclear receptor binding SET domain protein 2 (NSD2) in an isogenic RCH-ACV NSD2 p.E1099K mutant (9B) (AID 1645876). Note: nearly all actives have a fitted effect of over 70% in size. Note: potency is the fitted concentration of half-maximal effect.
A short description of experiment [7]: Primary qHTS for inhibitors of nuclear receptor binding SET domain protein 2 (NSD2) in an RCH-ACV wild type WT cells (2C) (AID 1645877). Note: nearly all actives have a fitted effect of over 70% in size. Note: potency is the fitted concentration of half-maximal effect.
The target of experiment [8] is Rap guanine nucleotide exchange factor 3 (Homo sapiens) (UniProt O95398). In words: Confirmatory qHTS for antagonist of cAMP-regulated guanine nucleotide exchange factor 3 (EPAC1) (AID 1645880). Note: nearly all actives have a fitted effect of over 55% in size. In short, it runs like this:
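Nucleotide exchange uses 100 nM EPAC1, 250 nM RAP1B-BODIPY-GDP and 50 uM GDP, with compounds in a concentration-titration series. After 5 min at room temperature, fluorescence (480 nm ex/540 nm em) is read every 5 min for 30 min. Data are normalized to control ATA and DMSO.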

For experiment [9] the target is unchanged. As to the kind of experiment: Confirmatory qHTS for agonist of cAMP-regulated guanine nucleotide exchange factor 3 (EPAC1) (AID 1645881).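 Note: EPAC1 catalysed release of BODIPY-GDP from Rap1B seen as fluorescence loss; nearly all actives have a fitted effect of over 75% in size.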
Experiment [10] deals with Rap guanine nucleotide exchange factor 4 (Homo sapiens) (UniProt Q8WZA2). As to the kind of experiment: Confirmatory qHTS for agonist of cAMP-regulated guanine nucleotide exchange factor 4 (EPAC2) (AID 1645884).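 Note: nucleotide exchange releases bodipy-GDP from Rap1 and this lowers its fluorescence; nearly all actives have a fitted effect of over 65% in size.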
Sequence of Rap guanine nucleotide exchange factor 4 (Homo sapiens) (Q8WZA2 whole entry, looked up): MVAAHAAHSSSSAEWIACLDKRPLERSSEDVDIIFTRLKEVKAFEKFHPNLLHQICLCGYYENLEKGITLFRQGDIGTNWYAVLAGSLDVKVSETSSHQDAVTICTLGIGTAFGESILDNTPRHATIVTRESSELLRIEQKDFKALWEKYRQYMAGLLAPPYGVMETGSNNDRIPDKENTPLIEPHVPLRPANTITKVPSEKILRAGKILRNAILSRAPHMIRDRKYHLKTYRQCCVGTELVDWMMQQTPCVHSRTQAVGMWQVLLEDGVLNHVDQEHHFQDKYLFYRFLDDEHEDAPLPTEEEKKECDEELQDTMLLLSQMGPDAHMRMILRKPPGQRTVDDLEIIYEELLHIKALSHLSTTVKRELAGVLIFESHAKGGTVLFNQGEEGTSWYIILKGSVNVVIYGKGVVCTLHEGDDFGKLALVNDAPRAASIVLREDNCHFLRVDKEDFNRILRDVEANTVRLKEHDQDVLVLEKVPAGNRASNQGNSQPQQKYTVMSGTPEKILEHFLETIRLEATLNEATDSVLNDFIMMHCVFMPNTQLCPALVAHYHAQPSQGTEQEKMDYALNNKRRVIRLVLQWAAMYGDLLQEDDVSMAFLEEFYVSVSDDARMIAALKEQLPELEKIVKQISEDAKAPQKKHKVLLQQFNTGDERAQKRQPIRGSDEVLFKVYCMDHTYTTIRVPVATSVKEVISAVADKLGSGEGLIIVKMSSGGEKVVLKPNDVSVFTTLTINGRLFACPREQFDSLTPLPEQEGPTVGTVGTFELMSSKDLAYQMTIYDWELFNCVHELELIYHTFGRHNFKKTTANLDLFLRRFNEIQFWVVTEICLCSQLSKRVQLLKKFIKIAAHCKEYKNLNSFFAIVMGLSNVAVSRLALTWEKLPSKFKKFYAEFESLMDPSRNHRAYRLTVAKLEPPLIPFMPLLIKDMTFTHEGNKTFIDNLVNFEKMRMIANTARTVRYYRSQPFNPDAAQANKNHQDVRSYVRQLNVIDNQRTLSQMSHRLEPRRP
Experiment [11] has the same target. As to the kind of experiment: Confirmatory qHTS for antagonist of cAMP-regulated guanine nucleotide exchange factor 4 (EPAC2) (AID 1645885). Note: nearly all actives have a fitted effect of over 25% in size. Note: potency is the fitted concentration of half-maximal effect.
Experiment [12] is described as follows: A High-Content qHTS Against Drug Library for the Identification of Small Molecules that Inhibit DYT1 Early Onset Primary Dystonia-Associated Cell Pathology (AID 1645839; calls by dose curve; note: potency is the fitted concentration of half-maximal effect). In short, it runs like this:
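Readout: %pathology, the punctate EGFP-TorsinA distribution from imaging, as the primary channel and cell count as the toxicity counterscreen. HEK293 Flp-In cells expressing delE TorsinA were induced with tetracycline and treated with compound for 48 h.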

Sequence of Calcium and integrin-binding protein 1 (Homo sapiens) (Q99828 whole entry, looked up): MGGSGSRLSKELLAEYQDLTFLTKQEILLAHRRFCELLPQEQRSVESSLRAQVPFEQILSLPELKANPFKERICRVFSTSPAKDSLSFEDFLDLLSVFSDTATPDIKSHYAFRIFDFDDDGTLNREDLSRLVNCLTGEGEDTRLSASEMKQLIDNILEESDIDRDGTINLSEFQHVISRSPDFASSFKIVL
Sequence of Cytochrome P450 2C9 (Homo sapiens) (P11712 whole entry, looked up): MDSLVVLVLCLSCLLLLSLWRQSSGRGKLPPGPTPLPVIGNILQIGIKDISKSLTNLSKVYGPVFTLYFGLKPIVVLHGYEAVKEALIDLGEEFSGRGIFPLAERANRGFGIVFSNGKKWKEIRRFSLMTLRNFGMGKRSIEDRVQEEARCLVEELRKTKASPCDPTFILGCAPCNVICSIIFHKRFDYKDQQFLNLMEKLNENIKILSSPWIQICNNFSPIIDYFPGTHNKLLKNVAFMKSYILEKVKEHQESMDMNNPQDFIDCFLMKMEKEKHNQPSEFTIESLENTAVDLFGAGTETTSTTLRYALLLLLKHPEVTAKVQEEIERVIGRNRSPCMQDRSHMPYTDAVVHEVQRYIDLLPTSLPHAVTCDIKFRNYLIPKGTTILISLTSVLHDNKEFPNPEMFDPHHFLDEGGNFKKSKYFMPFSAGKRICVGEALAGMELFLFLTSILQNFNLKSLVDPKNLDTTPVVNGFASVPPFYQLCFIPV
Sequence of Rap guanine nucleotide exchange factor 3 (Homo sapiens) (O95398 whole entry, looked up): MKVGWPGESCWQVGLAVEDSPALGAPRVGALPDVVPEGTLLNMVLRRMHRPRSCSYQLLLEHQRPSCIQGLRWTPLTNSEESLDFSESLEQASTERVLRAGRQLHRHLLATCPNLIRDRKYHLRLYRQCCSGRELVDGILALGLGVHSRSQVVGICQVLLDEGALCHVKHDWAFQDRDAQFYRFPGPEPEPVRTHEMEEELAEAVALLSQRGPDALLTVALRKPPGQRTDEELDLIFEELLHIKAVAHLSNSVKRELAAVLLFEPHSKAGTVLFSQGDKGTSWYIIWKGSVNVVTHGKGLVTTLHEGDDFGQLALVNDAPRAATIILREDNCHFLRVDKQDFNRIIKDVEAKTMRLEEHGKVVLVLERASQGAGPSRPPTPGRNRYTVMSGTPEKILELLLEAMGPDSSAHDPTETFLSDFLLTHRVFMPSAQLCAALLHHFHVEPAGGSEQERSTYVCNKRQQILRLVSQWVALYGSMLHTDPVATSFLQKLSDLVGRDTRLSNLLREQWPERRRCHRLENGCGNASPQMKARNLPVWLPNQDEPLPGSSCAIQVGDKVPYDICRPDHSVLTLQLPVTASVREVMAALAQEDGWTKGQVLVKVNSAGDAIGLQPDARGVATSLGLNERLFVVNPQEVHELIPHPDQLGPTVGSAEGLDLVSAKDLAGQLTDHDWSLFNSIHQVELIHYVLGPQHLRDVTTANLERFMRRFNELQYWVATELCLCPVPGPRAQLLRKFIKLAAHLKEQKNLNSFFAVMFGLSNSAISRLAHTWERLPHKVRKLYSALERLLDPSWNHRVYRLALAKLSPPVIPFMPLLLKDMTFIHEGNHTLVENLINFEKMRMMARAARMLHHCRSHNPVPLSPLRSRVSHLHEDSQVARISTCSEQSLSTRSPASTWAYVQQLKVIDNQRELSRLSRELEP

With `O=C(OCC(O)CO)c1ccccc1Nc1ccnc2cc(Cl)ccc12` (configuration not stated), the Potency result in [1], in experiment [2] and in [3] was “inactive” each time. The Potency is 8.71 µM (active) in experiment [4], 5.49 µM (active) in experiment [5], 16.8 µM (active) in [6] and 23.7 µM (active) in experiment [7].
With `O=C(COc1ccc(Cl)cc1)N1CCN(Cc2ccc3c(c2)OCO3)CC1`, the Potency result in experiment [1], in [2] and in experiment [3] was “inactive” each time. Further, the results for the Potency in experiment [4] and in [5] were 0.436 µM (active) and 12.3 µM (active), respectively.
In the case of `CC(C)n1nc(-c2cc3cc(O)ccc3[nH]2)c2c(N)ncnc21`, the Potency entry in experiment [1], in [2] and in [3] was “inactive” in each case. The Potency in experiment [4] was 13.5 µM (active); in experiment [5], 1.95 µM (active) and 1.51 µM (active); in experiment [6] it was 29.9 nM (active) and 3.32 µM (active); in experiment [7], 47.3 nM (active) and 3.32 µM (active).
In the case of `O=C(OCCOCCO)c1ccccc1Nc1cccc(C(F)(F)F)c1`, the Potency entry in experiment [1], in experiment [2] and in experiment [3] was “inactive” each time. Further, the values for the Potency in experiment [4], in experiment [5] and in [7] were 27.5 µM (active), 17.4 µM (active) and 16.8 µM (active), respectively.
In the case of `CCCCCCCCCCOCC(O)CN` (configuration not stated), the Potency entry in experiment [1], in experiment [2] and in experiment [3] was “inactive” in each case. For the same molecule, the figures for the Potency in [4] and in [5] were 4.83 µM (active) and 10.8 µM (active), respectively.
In the case of `Cc1ccc(C(=O)C(C)CN2CCCCC2)cc1` (configuration not stated), the Potency entry in [1], in [2], in experiment [3], in [5] and in experiment [6] was “inactive” in each case. In addition, the Potency is 1.74 µM (active) in experiment [4] and 21.1 µM (active) in experiment [7].
For `CCCCOc1ccc(C(=O)CCN2CCCCC2)cc1`, the Potency entry in [1], in [2] and in experiment [3] was “inactive” throughout. In addition, the Potency is 4.9 µM (active) in experiment [4], 15 µM (active) in experiment [6] and 13.3 µM (active) in experiment [7].
For the molecule `Oc1c(Cl)cc(Cl)cc1Sc1cc(Cl)cc(Cl)c1O`, the Potency entry in experiment [1], in experiment [2] and in experiment [3] was “inactive” in each case. In addition, the Potency in [4] was 12 µM (active); in [5], 6.01 µM (active).
As for `c1ccc(OCc2ccc(CCCN3CCOCC3)cc2)cc1`, the Potency entry in experiment [1], in experiment [2], in experiment [3] and in [5] was “inactive” in each case. Besides, the Potency in [4] was 6.92 µM (active).
As for `CCC(=O)c1c(O)cc(O)cc1O`, the Potency result in [1], in experiment [2], in experiment [3], in experiment [6] and in experiment [7] was “inactive” in each case. The Potency was 24.5 µM (active) in experiment [4] and 15.5 µM (active) in experiment [5].
On to `C[C@]12C=CC(=O)C=C1[C@@H](F)C[C@@H]1[C@@H]2[C@@H](O)C[C@@]2(C)[C@H]1CC[C@]2(O)C(=O)CO`, for which the Potency entry in [1], in [2], in experiment [3], in [4] and in [5] was “inactive” each time. In addition, the Potency in experiment [7] is 0.0422 µM (active).
`C#C[C@]1(OC(C)=O)CC[C@H]2[C@@H]3CCC4=C[C@@H](OC(C)=O)CC[C@@H]4[C@H]3CC[C@@]21C`: the Potency result in experiment [1], in experiment [2], in experiment [3], in [4], in [8] and in experiment [10] was “inactive” throughout. In addition, the Potency result in [11] was “inactive”. Further, the Potency is 13.6 µM (active) in [5] and 18.8 µM (active) in experiment [7]. Moreover, the molecule was classed as inactive in [9].
In the case of `CC1(C)O[C@@H]2C[C@H]3[C@@H]4C[C@H](F)C5=CC(=O)C=C[C@]5(C)[C@H]4[C@@H](O)C[C@]3(C)[C@]2(C(=O)CO)O1`, the Potency entry in experiment [1], in experiment [2], in experiment [3], in experiment [4] and in experiment [6] was “inactive” each time. Besides, in [7], the Potency was 0.0166 µM (active).
`Cc1c(F)c(N2CCNC(C)C2)cc2c1c(=O)c(C(=O)O)cn2C1CC1` (configuration not stated): the Potency entry in experiment [1], in [2], in [3], in experiment [4], in experiment [5] and in experiment [6] was “inactive” in each case. Further, the Potency result in experiment [7] was “inactive”.
As for `CC1(C)O[C@@H]2C[C@H]3[C@@H]4C[C@H](F)C5=CC(=O)CC[C@]5(C)[C@H]4[C@@H](O)C[C@]3(C)[C@]2(C(=O)CO)O1`, the Potency entry in experiment [1], in experiment [2], in experiment [3], in experiment [4] and in experiment [5] was “inactive” throughout. Moreover, in [7], the Potency is 0.0094 µM (active).
For the molecule `CCCCOc1ccc(OCCCN2CCOCC2)cc1`, the Potency result in experiment [1], in [2], in experiment [3] and in experiment [5] was “inactive” throughout. Also, in [4], the Potency was 13.8 µM (active).
Consider `COc1cc2c(cc1OC)C(=O)C(CC1CCN(Cc3ccccc3)CC1)C2` (configuration not stated), for which the Potency result in [1], in experiment [2] and in [3] was “inactive” each time. Besides, the Potency is 12.6 µM (active) in [12] and 21.1 µM (active) in [7].
For `CC(Cc1cccc(C(F)(F)F)c1)NCCOC(=O)c1ccccc1` (configuration not stated), the Potency result in experiment [1], in experiment [2], in experiment [3] and in [10] was “inactive” each time. Also, the results for the Potency in [4], in experiment [5] and in experiment [11] were 0.0069 µM (active), 19.5 µM (active) and 49.4 µM (active), respectively. Moreover, the molecule was called inactive in [9].
On to `O=S1(=O)c2cccc3cccc(c23)N1CCCN1CCN(c2ccc(F)cc2)CC1`, for which the Potency entry in experiment [1], in experiment [2], in experiment [3], in experiment [5], in experiment [6] and in [7] was “inactive” throughout. The Potency in [4] is 3.47 µM (active).
In the case of `CC(C)(C)CC(C)(C)c1ccc(O)c(Cc2ccc(Cl)cc2Cl)c1`, the Potency result in [1], in experiment [2], in [3] and in experiment [6] was “inactive” in each case. Also, the Potency in experiment [4] is 19.5 µM (active); in [5], 3.09 µM (active).
Regarding `Nc1ccc(C(=O)O)cc1`, the Potency entry in [1], in [2], in [3], in experiment [4], in [5] and in [6] was “inactive” in each case. The Potency result in experiment [7] was “inactive”.
For `COc1cccc(OC)c1C(=O)N[C@@H]1C(=O)N2[C@@H]1SC(C)(C)[C@@H]2C(=O)O`, the Potency entry in experiment [1], in [2], in experiment [3], in experiment [4], in experiment [5] and in [6] was “inactive” in each case. Also, in experiment [7], the Potency entry was “inactive”.
Regarding `CCOc1ccc(Cc2nccc3cc(OCC)c(OCC)cc23)cc1OCC`, the Potency result in [1], in experiment [2] and in experiment [3] was “inactive” each time. For the same molecule, the Potency is 13.8 µM (active) in [4], 1.74 µM (active) in [5], 2.37 µM (active) in [6] and 2.37 µM (active) in experiment [7].
